We go through 30 compounds from ChEMBL document CHEMBL3988442, “University of Dundee, Small-Polar-MMV Screening Library” (2021).

Hit rate of the full screen: of about 48,000 compounds, about 13,000 (27%) showed an effect of 50% or more. This is one part of the list.

The test deals with Wolbachia pipientis. Put plainly: Anti-Wolbachia Cell-Based Screen. In kind it is functional. On the set-up: scale not given: in the data most compounds retested in dose-response had high values. The following applies: 5 µM.
As to `Cc1ncsc1CCN1CCN(C(=O)c2ccc(=O)[nH]c2)CC1`, the “Percent Effect” value is recorded as 12.93%.

As to `CSc1cc2c(cc1NC(=O)NCc1ccncc1)OCCO2`, the “Percent Effect” value was 0.1832%. Take `Cc1cnn(CCNC(C)C(=O)NCCc2cccs2)c1` (stereo not given): the “Percent Effect” value was found to be 5.747%.

Turning to `Cc1cccc2c1nc1n2[C@@H](CNC2CCCCC2)COC1`, the “Percent Effect” value was -2.586%. Then `CN(C)C1CCN(C(=O)c2ccc(Cn3ccccc3=O)o2)CC1`, with -4.856%; and `CCn1c(C2CCCN(Cc3ccc4ccccc4n3)C2)nn(C)c1=O` (stereo not given), with 31.19%. Turning to `O=C(NCc1ccccn1)[C@@H]1COC[C@H]2CN(c3ncccn3)C[C@H]21.O=C(O)C(F)(F)F.O=C(O)C(F)(F)F`, the “Percent Effect” value turned out to be -2.042%. Then `NS(=O)(=O)c1cnn(-c2ccc(NC(=O)CC3CCCC3)cn2)c1`, with 31.03%; and `CN(C)C(=O)c1cccc(NC(=O)Cc2cc(F)ccc2F)n1`, with -6.771%.

For the compound `CC(C)N1CCC(Cc2cncc(-c3cc(F)ccc3C(=O)O)n2)C1` (stereo not given), the “Percent Effect” value amounted to 135%. As for `Cc1ccc(S(=O)(=O)N2CCN(C)C3(CCC(=O)N(C)CC3)C2)s1` (stereo not given), the “Percent Effect” value came to 14.37%. Then `Cc1cc(C(=O)N2C[C@@H]3COC[C@]3(CN(C)C)C2)sc1C.O=C(O)C(F)(F)F`, with -22.46%. Then `Cc1cc(N[C@H](CO)c2ccccc2)n2nc(C)cc2n1`, with 1.495%; and `Cc1cccc(OCCNC(=O)CN2CCCC2Cn2cncn2)c1` (stereo not given), with 115.7%.

Take `Cc1cccc(CN2C[C@@H]3OCCN(CC(=O)N(C)C)[C@@H]3C2)c1.O=C(O)C(F)(F)F`: the “Percent Effect” value is reported as 97.29%. Under `Cc1cnnn1Cc1nnn2c1CN(Cc1cccs1)CCC2.O=C(O)C(F)(F)F` stands -1.131%; under `COc1ccc(CN2CC(O)CN(C(=O)C3CCC3)CC2=O)cc1` (stereo not given), 125.6%.

Consider `O=C1O[C@@H]2CN(Cc3ccccc3F)C[C@@H]2N1CCCN1CCOCC1`, for which the “Percent Effect” value was 2.415%. Consider `Cn1cc(C2CCCN2C(=O)Cn2ccc3ccccc32)cn1` (stereo not given), for which the “Percent Effect” value is given as 10.33%. With `Cc1cccc(C2CCCN(C(=O)CN3CCC(C(N)=O)CC3)C2)c1` (stereo not given), the “Percent Effect” value was -7.369%.

As for `Cc1cc(NC(=O)c2nc(N3CCCC3)ncc2Cl)nc(C(C)C)n1`, the “Percent Effect” value is -9.396%. Under `CC(C)c1nnc(NC(=O)N2CCN(C)CC2c2ccccc2)s1` (stereo not given) stands 2.354%. Turning to `CCOc1cc(Cl)c(CN2CCC3(CCCNC3=O)C2)cc1OC` (stereo not given), the “Percent Effect” value turned out to be 104.3%.

As to `CN(C)S(=O)(=O)NCc1nn(CCN2CCCC2)c(=O)c2ccccc12`, the “Percent Effect” value was 91.81%. Under `COc1cccc(-c2nc(CNCc3cccnc3)cs2)c1` stands 6.915%; under `O=C(c1ccc[nH]1)N1CCCn2cnc(COCC3CC3)c2C1`, -13.58%. Under `O=C(CCN1CCCN(c2nccs2)CC1)NCC1CCCCC1` stands -7.888%; under `CC(O)CN1CCc2onc(C(c3ccccc3)c3ccccc3)c2C1` (stereo not given), -15.19%. Under `CCN(Cc1noc(CC(C)C)n1)Cc1ccccc1OCC(=O)O` stands 3.118%.

Consider `CCOc1ccc(SCCS(=O)(=O)CC)cc1`, for which the “Percent Effect” value came out at 102.3%.
